Records with an inconclusive call do not appear. Activity calls are given as the source filed them. The call rests on the fitted dose curve; in most records, active means well fitted inhibition curve with a large enough effect; inconclusive means small, poorly fitted or top-dose-only effect; inactive means flat fitted curve, though single readings scatter.
Assays:
Test in all cases: qHTS profiling for inhibitors of Plasmodium falciparum proliferation (AID 504749); further: nearly all actives have a fitted effect of over 60% in size
Conditions in all cases: P. falciparum in erythrocytes, SYBR Green DNA, 72 h; series mostly up to 28.7 µM
[1] = tested on: CP215
In short: (§1)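 Each compound contacts P. falciparum-infected red blood cells for 72 h at 37 C; lysis buffer (Tris, EDTA, saponin, Triton X, SYBR Green I) is added and fluorescence measured next morning; values normalized to controls.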

[2] = tested on: CP217
In short: as §1

[3] = tested on: CP237
In short: as §1

[4] = tested on: CP238
In short: as §1

[5] = tested on: CP247
In short: as §1

[6] = tested on: CP250
In short: as §1

[7] = tested on: CP252
In short: as §1

[8] = tested on: CP256
In short: as §1

[9] = tested on: CP260
In short: as §1

[10] = tested on: CP262
In short: as §1

[11] = tested on: CP265
In short: as §1

[12] = tested on: CP266
In short: as §1

[13] = tested on: CP268
In short: as §1

[14] = tested on: CP269
In short: as §1

[15] = tested on: CP286
In short: as §1

[16] = tested on: CP291
In short: as §1

[17] = tested on: CP297
In short: as §1

[18] = tested on: CP305
In short: as §1

[19] = tested on: CP315
In short: as §1

[20] = tested on: CP325
In short: as §1

Measured: outcome

CCOC(=O)C(CCc1ccccc1)NC(C)C(=O)N1Cc2ccccc2CC1C(=O)O (stereo not given)
inactive: [1] | [2] | [3] | [4] | [5] | [6] | [7] | [8] | [9] | [10] | [11] | [12] | [13] | [14] | [15] | [16] | [17] | [18] | [19] | [20]

CCc1cccc2c3c([nH]c12)[C@@](CC)(CC(=O)O)OCC3
inactive: [1] | [2] | [3] | [4] | [5] | [6] | [7] | [8] | [9] | [10] | [11] | [12] | [13] | [14] | [15] | [16] | [17] | [18] | [19] | [20]

Reference: PubChem BioAssay (NCATS)
